The record followed here is PubChem BioAssay (NCI).

About 83,000 compounds went through this panel and 20% of them were active in at least one assay; those are over-represented in the sample as a whole.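 How to read the values: 0–100, growth inhibition (40 = 60% inhibited); 0, no net growth; -100 to 0, cell death (-40 = 40% of starting cells died; -100 = all dead).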 Unmarked numbers belong to inactive results. Active and inactive are the calls of the source. How the source made its calls: active means growth percent below 10; inactive means the rest.

Among the test systems are HCT-15 colon; HT29 colon; SNB-75 CNS; SNB-19 CNS; U251 CNS; PC-3 prostate; SK-MEL-5 melanoma; UACC-62 melanoma; LOX IMVI melanoma; SK-MEL-28 melanoma; SK-MEL-2 melanoma; EKVX NSCLC; SN12C renal; UO-31 renal; TK-10 renal; ACHN renal; CAKI-1 renal; A498 renal; CCRF-CEM leukemia; MOLT-4 leukemia.
What all share (assay): NCI-60 one-dose screen, 48 h (100 = growth as untreated, 0 = no growth, -100 = all killed)
Common to all, as to details: 10 µM unless noted

For `Cn1cc(-c2nonc2-c2c[nH]c3ccc(F)cc23)c2cc(Br)ccc21`, the growth in the experiment with HCT-15 colon was 30.4%; in the experiment on HT29 colon, 20.9%; with SNB-75 CNS it was 45.5%; in the experiment with SNB-19 CNS, 58%; in the experiment with U251 CNS it was 41.4%; in the experiment with PC-3 prostate it was 44.2%. Besides, the growth with SK-MEL-5 melanoma was 76.6%; with UACC-62 melanoma, 52.9%; in the experiment on LOX IMVI melanoma it was 9.44% (active); in the experiment on SK-MEL-28 melanoma, 73.2%; in the experiment with SK-MEL-2 melanoma, 71.5%; in the experiment on EKVX NSCLC, 37.6%. Moreover, the growth in the experiment on SN12C renal is 63.7%; with UO-31 renal, 30.4%; with TK-10 renal, 57%; in the experiment with ACHN renal, 38.4%; in the experiment with CAKI-1 renal it was 25.3%; in the experiment with A498 renal it was 44.8%. Besides, the values for the growth in the experiment on CCRF-CEM leukemia and in the experiment on MOLT-4 leukemia were 40.7% and 32.1%, respectively.

On to `N#Cc1nc(-c2ccc(F)cc2)oc1S(=O)(=O)N1CCN(c2ccc(F)cc2)CC1`, for which the growth in the experiment with HCT-15 colon was 14%; in the experiment on HT29 colon, 65.9%; in the experiment with SNB-75 CNS it was 87.6%; with SNB-19 CNS, 96.9%; in the experiment on U251 CNS it was 86.7%; in the experiment on PC-3 prostate it was 92%. Moreover, the growth in the experiment on SK-MEL-5 melanoma is 93.1%; in the experiment on UACC-62 melanoma, 90.6%; with LOX IMVI melanoma it was 10.3%; with SK-MEL-28 melanoma, 104%; in the experiment with SK-MEL-2 melanoma, 90.9%; in the experiment on EKVX NSCLC, 113%. Further, the growth was 85% in the experiment on SN12C renal; 81.2% with UO-31 renal; 86% with TK-10 renal; 77.5% in the experiment with ACHN renal; 100% with CAKI-1 renal; 113% in the experiment with A498 renal. For the same molecule, the growth in the experiment on CCRF-CEM leukemia was 4.6% (active); in the experiment on MOLT-4 leukemia it was 1.8% (active).

In the case of `COc1ccc2c(c1)c(-c1nonc1-c1c[nH]c3ccc(Br)cc13)cn2C`, the growth was 22.2% in the experiment with HCT-15 colon; 11.9% in the experiment with HT29 colon; 63.3% in the experiment on SNB-75 CNS; 52.2% in the experiment with SNB-19 CNS; 34.9% in the experiment on U251 CNS; 43.8% in the experiment with PC-3 prostate. In addition, the growth was 57.1% in the experiment with SK-MEL-5 melanoma; 38.2% in the experiment on UACC-62 melanoma; 22.4% in the experiment on LOX IMVI melanoma; 61% with SK-MEL-28 melanoma; 46.9% with SK-MEL-2 melanoma; 31.6% in the experiment with EKVX NSCLC. The growth was 59.3% with SN12C renal; 40.8% in the experiment with UO-31 renal; 58.2% in the experiment on TK-10 renal; 43.7% with ACHN renal; 34.3% in the experiment with CAKI-1 renal; 27.4% with A498 renal. Further, the growth in the experiment with CCRF-CEM leukemia is 33.5%; with MOLT-4 leukemia, 17.6%.

Regarding `COc1cc(C(=O)C(=O)c2cc(OC)c(O)c(OC)c2)cc(OC)c1O`, the growth in the experiment on HCT-15 colon is 103%; with HT29 colon it was 103%; in the experiment on SNB-75 CNS, 91.6%; in the experiment on SNB-19 CNS, 99.8%; with U251 CNS, 98.4%; in the experiment with PC-3 prostate, 112%. For the same molecule, the growth in the experiment with SK-MEL-5 melanoma is 104%; in the experiment on UACC-62 melanoma, 89.8%; in the experiment with LOX IMVI melanoma, 97%; in the experiment with SK-MEL-28 melanoma, 107%; in the experiment on SK-MEL-2 melanoma it was 115%; in the experiment on EKVX NSCLC, 104%. Further, the growth in the experiment with SN12C renal was 91.3%; with UO-31 renal, 98.6%; in the experiment on TK-10 renal, 95.8%; in the experiment on ACHN renal, 98%; in the experiment with CAKI-1 renal, 105%; with A498 renal, 92.5%. Also, the values for the growth in the experiment with CCRF-CEM leukemia and in the experiment with MOLT-4 leukemia were 88.3% and 108%, respectively.

For the molecule `Cc1ccc2[nH]c(=O)c3c(c2c1)OC(N)=C(C#N)C31C(=O)c2cccc3cccc1c23` (stereo not given), the growth is 105% in the experiment on HCT-15 colon; 95.6% with HT29 colon; 84.4% in the experiment with SNB-75 CNS; 97.1% in the experiment with SNB-19 CNS; 95.2% in the experiment on U251 CNS; 89.3% with PC-3 prostate. The growth with SK-MEL-5 melanoma was 94.3%; in the experiment on UACC-62 melanoma it was 88.9%; in the experiment on LOX IMVI melanoma, 93.5%; in the experiment with SK-MEL-28 melanoma it was 98.7%; in the experiment with SK-MEL-2 melanoma, 110%; with EKVX NSCLC, 102%. The growth was 97.8% in the experiment with SN12C renal; 77.7% in the experiment on UO-31 renal; 123% with TK-10 renal; 95.5% in the experiment with ACHN renal; 90.9% in the experiment on CAKI-1 renal; 107% in the experiment with A498 renal. Also, the growth is 95.3% with CCRF-CEM leukemia and 88.1% in the experiment with MOLT-4 leukemia.

As for `CC1=C(C(=O)n2c3ccccc3c3ccccc32)C(c2cccc([N+](=O)[O-])c2)C(C(=O)n2c3ccccc3c3ccccc32)=C(C)N1`, the growth in the experiment on HCT-15 colon is 81.9%; in the experiment on HT29 colon, 104%; with SNB-75 CNS it was 82.9%; in the experiment with SNB-19 CNS, 95.6%; with U251 CNS it was 89.5%; with PC-3 prostate, 80.7%. The growth in the experiment with SK-MEL-5 melanoma was 93.7%; in the experiment with UACC-62 melanoma, 87.6%; in the experiment with LOX IMVI melanoma, 87.1%; in the experiment on SK-MEL-28 melanoma, 103%; in the experiment with SK-MEL-2 melanoma, 102%; in the experiment on EKVX NSCLC, 102%. Also, the growth in the experiment with SN12C renal is 99.9%; in the experiment with UO-31 renal, 71.4%; in the experiment on TK-10 renal it was 104%; with ACHN renal, 93.4%; with CAKI-1 renal, 77.5%; in the experiment with A498 renal, 93.1%. The values for the growth in the experiment on CCRF-CEM leukemia and with MOLT-4 leukemia were 88.7% and 83.1%, respectively.

For the molecule `O=C(CCCCNC(=O)c1cc(=O)c(O)co1)Nc1ccccc1`, the growth was 49% in the experiment on HCT-15 colon; 98.2% with HT29 colon; 84.9% in the experiment on SNB-75 CNS; 102% with SNB-19 CNS; 92.8% in the experiment with U251 CNS; 95.9% with PC-3 prostate. For the same molecule, the growth with SK-MEL-5 melanoma was 98.6%; with UACC-62 melanoma, 90.1%; with LOX IMVI melanoma, 45.3%; in the experiment on SK-MEL-28 melanoma it was 103%; with SK-MEL-2 melanoma it was 98.8%; with EKVX NSCLC, 95.6%. For the same molecule, the growth in the experiment on SN12C renal was 88.4%; in the experiment on UO-31 renal, 76.4%; in the experiment on TK-10 renal, 98.3%; with ACHN renal, 31.5%; in the experiment with CAKI-1 renal, 94.3%; in the experiment with A498 renal, 98.2%. The growth in the experiment with CCRF-CEM leukemia was 6.26% (active); in the experiment with MOLT-4 leukemia, 20.3%.

`O=C(Nc1ccc(F)cc1)Nc1ccccc1CNc1nc(Nc2ccc(OCCN3CCCC3)cc2)ncc1Cl`: the growth was 38.8% in the experiment on HCT-15 colon; 6.13% (active) in the experiment with HT29 colon; -15.7% (active) with SNB-75 CNS; 45.8% with SNB-19 CNS; 20.6% with U251 CNS; 61.7% with PC-3 prostate. The growth is 44.9% with SK-MEL-5 melanoma; 95.2% in the experiment on UACC-62 melanoma; -57.6% (active) in the experiment with LOX IMVI melanoma; -13.3% (active) in the experiment with SK-MEL-28 melanoma; 99% with SK-MEL-2 melanoma; 53.9% in the experiment with EKVX NSCLC. The growth in the experiment with SN12C renal is -21.7% (active); in the experiment on UO-31 renal, -81.5% (active); in the experiment on TK-10 renal, 47.2%; in the experiment with ACHN renal, -61.9% (active); in the experiment on CAKI-1 renal, 31.2%; with A498 renal, 80.4%. The growth is 6.77% (active) in the experiment with CCRF-CEM leukemia and 14.1% in the experiment on MOLT-4 leukemia.
